Experimental data published in PubChem BioAssay (Tox21).
Several values for one entry are separate records, joined by “and”; a condition that tells them apart may be missing. Equal entries are not always repeated. Records with an inconclusive call do not appear. Where a call stands in place of a potency, no number is given. Values without a mark were called inactive. Activity calls are given as the source filed them. Unless noted, calls follow the shape of the dose curve; as a rule, active = well fitted curve in the direction sought with a large enough effect in the repeat runs; inconclusive = weak or mixed curves; inactive = no such curve, though single readings can be large; an effect the other way counts as inactive or inconclusive.

test system: not listed separately; test: qHTS assay to identify small molecule antagonists of the thyroid receptor (TR) signaling pathway - cell viability counter screen (AID 743064); details: GH3.TRE-Luc viability, CellTiter-Fluor, 24 h; series mostly up to 70.3 µM; also: nearly all actives have a fitted effect of over 50% in size; also: potency is read from the fitted curve at half-maximal effect
Summary of the method: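 GH3.TRE-Luc rat pituitary cells carrying a TRE-luciferase reporter were treated with compound plus 1 nM T3 (final) for 23.5 h at 37 °C. Viability was then read in the same wells by CellTiter-Fluor fluorescence after a further 30 min.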

SMILES | Potency | activity change, negative = cytotoxic
C[CH2][Hg][S]c1ccccc1C(=O)O | 298 nM (active) and 273 nM (active) | –
CC1(C)CC(=O)CC(C)(C)N1[O] | inactive | –
COc1ccc(C(=O)c2c(C)n(CCN3CCOCC3)c3ccccc23)cc1 | inactive | –
CCOP(=O)(SC(C)CC)N1CCSC1=O (centres undefined) | inactive | –
OCCCl | inactive | –
O=S(=O)(Cl)Cl | inactive | –
NC(=S)c1c(Cl)cccc1Cl | inactive | –
COC(=O)Cc1ccccc1 | inactive | –
CCCCCCCCCCCCN=C(N)N | – | -13.9% [at 3.79 µM]
CC1(C)[C@H](C(=O)O[C@H](C#N)c2cccc(Oc3ccccc3)c2)[C@@H]1C=C(Br)Br | inactive | –
O=C(NC(=O)c1cc(F)c(F)cc1Cl)Nc1cc(F)ccc1N1CCC(C(=O)O)CC1 | inactive | –
CCC1(CCC(C)C)C(=O)NC(=O)NC1=O | inactive | –

test system: not listed separately; test: qHTS assay to identify small molecule antagonists of the thyroid receptor (TR) signaling pathway (AID 743065); details: GH3.TRE-Luc, T3-stimulated luciferase inhibition, 23.5 h; series mostly up to 70.3 µM; also: nearly all actives have a fitted effect of over 55% in size; also: potency is read from the fitted curve at half-maximal effect
Summary of the method: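 GH3.TRE-Luc rat pituitary cells (two TREs driving luciferase) were dosed with compound, then stimulated with 1 nM T3 (final) for 23.5 h at 37 C. ONE-Glo luminescence was the read-out, with CellTiter-Fluor fluorescence as the cytotoxicity counter-screen.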

SMILES | Potency
CCC(C)(C)O | inactive
CCCCCCCCCCCCCCCl | inactive
CN[C@@H](C)[C@H](O)c1ccccc1 | inactive
CCOP(=S)(S)OCC | inactive
OC[P+](CO)(CO)CO | inactive
CCC[N+](CCC)(CCC)CCC | inactive
O=C(Cc1ccccc1)c1ccccc1 | inactive
C[N+](C)(C)CC1CO1 (centres undefined) | inactive
COCc1cnc(C2=NC(C)(C(C)C)C(=O)N2)c(C(=O)O)c1 (centres undefined) | inactive
CC(C)(C)NCC(O)c1ccccc1Cl (centres undefined) | inactive
CCN(C(C)=O)c1cccc(-c2ccnc3c(C#N)cnn23)c1 | inactive
N#CC(C#N)=Cc1ccc(O)c(O)c1 | 26.6 µM (active)
CCC(C)(C)c1ccc(O)c(C(C)(C)CC)c1 | 12.1 µM (active) and 12.2 µM (active)
CC(C)OC(=O)Cc1ccccc1 | inactive
CCCC(C)(COC(N)=O)COC(=O)NC(C)C (centres undefined) | inactive
CON(C)C(=O)Nc1ccc(Cl)cc1 | inactive
Cc1nc(N(C)C)nc(OC(=O)N(C)C)c1C | inactive
CCOP(=O)(O)C(N)=O | inactive
Clc1ccccc1 | inactive
CC(C)C1(C)N=C(c2ncccc2C(=O)O)NC1=O (centres undefined) | inactive
CC(=O)OC(c1ccccc1)C(Cl)(Cl)Cl (centres undefined) | inactive
CCOC(=O)NC(O)C(Cl)(Cl)Cl (centres undefined) | inactive
O=C(CCl)CCl | 25.2 µM (active) and 8.63 µM (active)
CC(Cc1ccccc1)NCc1ccccc1Cl (centres undefined) | inactive
CCOC(=O)c1cncn1C(C)c1ccccc1 (centres undefined) | inactive
CC(C)(C)OOC(C)(C)CCC(C)(C)OOC(C)(C)C | inactive

test system: thyroid hormone receptor (rat, GH3 cells); test: qHTS assay to identify small molecule agonists of the thyroid receptor (TR) signaling pathway (AID 743066; calls by dose curve); details: GH3.TRE-Luc cells, TR agonist luciferase, 24 h; series mostly up to 83.9 µM

SMILES | Potency | activation
CCC(C)(C)O | inactive | –
CCCCCCCCCCCCCCCl | inactive | –
CN[C@@H](C)[C@H](O)c1ccccc1 | inactive | –
CCOP(=S)(S)OCC | inactive | –
OC[P+](CO)(CO)CO | inactive | –
CCC[N+](CCC)(CCC)CCC | inactive | –
O=C(Cc1ccccc1)c1ccccc1 | inactive | –
COc1ccc(C(=O)c2c(C)n(CCN3CCOCC3)c3ccccc23)cc1 | inactive | –
C[N+](C)(C)CC1CO1 (centres undefined) | inactive | –
COCc1cnc(C2=NC(C)(C(C)C)C(=O)N2)c(C(=O)O)c1 (centres undefined) | inactive | –
CC(C)(C)NCC(O)c1ccccc1Cl (centres undefined) | inactive | –
CCN(C(C)=O)c1cccc(-c2ccnc3c(C#N)cnn23)c1 | inactive | –
N#CC(C#N)=Cc1ccc(O)c(O)c1 | inactive | –
OCCCl | inactive | –
CCC(C)(C)c1ccc(O)c(C(C)(C)CC)c1 | inactive | –
CC(C)OC(=O)Cc1ccccc1 | inactive | –

SMILES | Potency | activation
CCCC(C)(COC(N)=O)COC(=O)NC(C)C (centres undefined) | inactive | –
CON(C)C(=O)Nc1ccc(Cl)cc1 | inactive | –
Cc1nc(N(C)C)nc(OC(=O)N(C)C)c1C | inactive | –
CCOP(=O)(O)C(N)=O | inactive | –
Clc1ccccc1 | inactive | –
CC(C)C1(C)N=C(c2ncccc2C(=O)O)NC1=O (centres undefined) | inactive | –
CCCCCCCCCCCCN=C(N)N | – | -1.59% [at 3.63 µM]
CC1(C)[C@H](C(=O)O[C@H](C#N)c2cccc(Oc3ccccc3)c2)[C@@H]1C=C(Br)Br | inactive | –
CC(=O)OC(c1ccccc1)C(Cl)(Cl)Cl (centres undefined) | inactive | –
CCOC(=O)NC(O)C(Cl)(Cl)Cl (centres undefined) | inactive | –
CCC1(CCC(C)C)C(=O)NC(=O)NC1=O | inactive | –
O=C(CCl)CCl | inactive | –
CC(Cc1ccccc1)NCc1ccccc1Cl (centres undefined) | inactive | –
CCOC(=O)c1cncn1C(C)c1ccccc1 (centres undefined) | inactive | –
CC(C)(C)OOC(C)(C)CCC(C)(C)OOC(C)(C)C | inactive | –

target: Estrogen receptor (Homo sapiens) (UniProt P03372); test: qHTS assay to identify small molecule antagonists of the estrogen receptor alpha (ER-alpha) signaling pathway (AID 743069; active = well fitted curve in the direction sought with a large enough effect in the signal ratio in the repeat runs, not every such curve was filed as active; the % refers to the signal ratio); details: HEK293 ER-alpha-UAS-bla, beta-lactamase ratio, antagonist mode; series mostly up to 69.4 µM
Sequence (P03372 whole entry, looked up): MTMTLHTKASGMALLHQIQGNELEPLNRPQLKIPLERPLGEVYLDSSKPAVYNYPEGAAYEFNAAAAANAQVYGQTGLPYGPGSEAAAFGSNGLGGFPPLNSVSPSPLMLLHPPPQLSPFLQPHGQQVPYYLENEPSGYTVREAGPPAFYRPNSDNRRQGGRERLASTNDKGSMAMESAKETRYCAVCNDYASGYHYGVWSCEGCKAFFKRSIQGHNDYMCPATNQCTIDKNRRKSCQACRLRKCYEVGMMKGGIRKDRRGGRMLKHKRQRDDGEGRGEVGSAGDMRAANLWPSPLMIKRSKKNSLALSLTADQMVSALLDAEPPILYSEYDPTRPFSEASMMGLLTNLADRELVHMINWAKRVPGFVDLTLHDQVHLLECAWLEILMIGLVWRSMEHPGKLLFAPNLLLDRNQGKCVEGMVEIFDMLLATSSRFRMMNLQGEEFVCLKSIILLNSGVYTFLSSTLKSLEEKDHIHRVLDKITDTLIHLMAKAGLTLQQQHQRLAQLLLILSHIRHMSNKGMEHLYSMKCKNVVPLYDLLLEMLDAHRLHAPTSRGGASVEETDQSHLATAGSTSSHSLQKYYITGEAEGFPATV
Summary of the method: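 Beta-lactamase FRET fluorescence is read after 2 hr at room temperature with LiveBLAzer B/G substrate. Before that, ER-alpha-bla HEK293 cells sit 4 hr after plating, then receive compound plus 17beta-estradiol and incubate 18 hr at 37C.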

SMILES | Potency
CCC(C)(C)O | inactive
CCCCCCCCCCCCCCCl | inactive
CN[C@@H](C)[C@H](O)c1ccccc1 | inactive
CCOP(=S)(S)OCC | inactive
CCC[N+](CCC)(CCC)CCC | inactive
C[N+](C)(C)CC1CO1 (centres undefined) | inactive
COCc1cnc(C2=NC(C)(C(C)C)C(=O)N2)c(C(=O)O)c1 (centres undefined) | inactive
CC(C)(C)NCC(O)c1ccccc1Cl (centres undefined) | inactive
CCN(C(C)=O)c1cccc(-c2ccnc3c(C#N)cnn23)c1 | inactive
N#CC(C#N)=Cc1ccc(O)c(O)c1 | inactive
O=S(=O)(Cl)Cl | inactive
CCC(C)(C)c1ccc(O)c(C(C)(C)CC)c1 | inactive
CC(C)OC(=O)Cc1ccccc1 | inactive
NC(=S)c1c(Cl)cccc1Cl | inactive
CCCC(C)(COC(N)=O)COC(=O)NC(C)C (centres undefined) | inactive
CON(C)C(=O)Nc1ccc(Cl)cc1 | inactive
Cc1nc(N(C)C)nc(OC(=O)N(C)C)c1C | inactive
CCOP(=O)(O)C(N)=O | inactive
COC(=O)Cc1ccccc1 | inactive
Clc1ccccc1 | inactive
CC(C)C1(C)N=C(c2ncccc2C(=O)O)NC1=O (centres undefined) | inactive
CC(=O)OC(c1ccccc1)C(Cl)(Cl)Cl (centres undefined) | inactive
CCOC(=O)NC(O)C(Cl)(Cl)Cl (centres undefined) | inactive
CC(Cc1ccccc1)NCc1ccccc1Cl (centres undefined) | inactive
CCOC(=O)c1cncn1C(C)c1ccccc1 (centres undefined) | inactive
